Growth inhibition data for ten compounds are collected here from PubChem BioAssay (NCI).

A short description of assay [1]: NCI Yeast Anticancer Drug Screen. Data for the rad50 strain (AID 155).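 Further: 0% = growth of vehicle-only cultures of the same strain.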 To be noted: S. cerevisiae rad50 strain growth inhibition, stronger effect = higher value. The gist of the method:
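Growth of the mutant yeast was measured after compound exposure and referenced to vehicle-treated cultures.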

Assay [2] can be described thus: NCI Yeast Anticancer Drug Screen. Data for the mec2-1 strain (AID 157). To be noted: S. cerevisiae mec2-1 strain, stronger effect = higher value. A digest of the protocol:
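mec2-1 yeast strain, carrying an alteration in DNA damage repair or cell cycle control, was exposed to compounds; growth inhibition was measured relative to vehicle-treated controls.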

The nature of assay [3]: NCI Yeast Anticancer Drug Screen. Data for the sgs1 mgt1 strain (AID 161).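 Further: 0% = growth of cultures given vehicle only.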 To be noted: S. cerevisiae sgs1 mgt1 strain, stronger effect = higher value. A digest of the protocol: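 Yeast cells carrying a defined DNA-repair defect were exposed to test compounds. Growth inhibition was measured relative to vehicle-treated controls.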
Assay [4] is described as follows: NCI Yeast Anticancer Drug Screen. Data for the cln2 rad14 strain (AID 165).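 Further: 0% = growth equal to vehicle treated cultures.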 To be noted: S. cerevisiae cln2 rad14 strain, stronger effect = higher value. The gist of the method: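 Yeast carrying cln2 and rad14 alterations (cell cycle control and DNA damage repair) were exposed to compounds. Growth inhibition was measured against vehicle-treated controls.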
The nature of assay [5]: NCI Yeast Anticancer Drug Screen. Data for the bub3 strain (AID 167). To be noted: S. cerevisiae bub3 mutant strain, stronger effect = higher value. A digest of the protocol: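 Whole-cell yeast assay. The mutant strain was incubated with compounds, and growth inhibition was determined by comparison with vehicle-treated cells.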
Assay [6] in a line: NCI Yeast Anticancer Drug Screen. Data for the mlh1 rad18 strain (AID 175). To be noted: S. cerevisiae mlh1 rad18 strain growth inhibition, stronger effect = higher value. A digest of the protocol:
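Growth inhibition of the yeast strain was measured after compound exposure and expressed relative to vehicle-treated controls. The strain carries defined defects in DNA damage repair.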

Where [7] appears, read: at 5.0 µM (retest, dose inferred, filed as 0.5).
Setting [8] is: at 50.0 µM (retest, dose inferred, filed as 5.0).

Compounds without any hit were thinned out: in the full panel of roughly 79,000, 15% have a hit. Unmarked numbers belong to inactive results. The source made the active and inactive calls. No stated cut-off is given here; in the data, active means growth inhibition above about 70%; inactive means the rest.

Take `CCCCNC(=S)NC1C2CC3CC(C2)CC1C3` (stereo not given): the growth inhibition in assay [1] (setting [7]) is -8%; in assay [1] (setting [8]), 78% (active); in assay [1] (at 50.0 µM) it was 97.4% (active); in assay [2] (setting [7]), -4%; in assay [2] (setting [8]), 64%; in assay [2] (at 50.0 µM) it was 98.5% (active). Besides, the growth inhibition was -4% in assay [3] (setting [7]); 90% (active) in assay [3] (setting [8]); 97.9% (active) in assay [3] (at 50.0 µM); 0% in assay [4] (setting [7]); 39% in assay [4] (setting [8]); 92.2% (active) in assay [4] (at 50.0 µM). For the same compound, the growth inhibition in assay [5] (setting [7]) was -8%; in assay [5] (setting [8]), 24%; in assay [5] (at 50.0 µM), 90.4% (active); in assay [6] (setting [7]), -13%; in assay [6] (setting [8]), 93% (active); in assay [6] (at 50.0 µM) it was 97.2% (active).
Regarding `O=C(N/C(=C\c1ccccc1Cl)c1nc2ccccc2s1)c1ccccc1`, the growth inhibition in assay [1] (setting [7]) is 20%; in assay [1] (setting [8]), 99% (active); in assay [1] (at 50.0 µM), 99% (active); in assay [2] (setting [7]), 13%; in assay [2] (setting [8]) it was 99% (active); in assay [2] (at 50.0 µM), 99.2% (active). Also, the growth inhibition in assay [3] (setting [7]) was 54%; in assay [3] (setting [8]) it was 99% (active); in assay [3] (at 50.0 µM) it was 99.2% (active); in assay [4] (setting [7]), 11%; in assay [4] (setting [8]) it was 99% (active); in assay [4] (at 50.0 µM) it was 99% (active). For the same compound, the growth inhibition in assay [5] (setting [7]) was 30%; in assay [5] (setting [8]) it was 99% (active); in assay [5] (at 50.0 µM) it was 98.8% (active); in assay [6] (setting [7]) it was 20%; in assay [6] (setting [8]) it was 99% (active); in assay [6] (at 50.0 µM), 99.1% (active).
Take `Cc1ccc(-c2c(C#N)c(-c3ccccc3)n(NS(=O)(=O)c3ccc(C)cc3)c(=O)c2C#N)cc1`: the growth inhibition in assay [1] (setting [7]) is 26%; in assay [1] (setting [8]) it was 73% (active); in assay [1] (at 50.0 µM) it was 73.5% (active); in assay [2] (setting [7]), 28%; in assay [2] (setting [8]), 67%; in assay [2] (at 50.0 µM), 79.1% (active). Also, the growth inhibition is 35% in assay [3] (setting [7]); 70% (active) in assay [3] (setting [8]); 81% (active) in assay [3] (at 50.0 µM); 52% in assay [4] (setting [7]); 68% in assay [4] (setting [8]); 80.8% (active) in assay [4] (at 50.0 µM). For the same compound, the growth inhibition in assay [5] (setting [7]) is 51%; in assay [5] (setting [8]), 70% (active); in assay [5] (at 50.0 µM) it was 81.7% (active); in assay [6] (setting [7]) it was 34%; in assay [6] (setting [8]) it was 72% (active); in assay [6] (at 50.0 µM), 77.2% (active).
On to `CC(C)(C)c1ccc(O)c(C2CCCCC2)c1`, for which the growth inhibition in assay [1] (setting [7]) is 5%; in assay [1] (setting [8]) it was 99% (active); in assay [1] (at 50.0 µM) it was 99.3% (active); in assay [2] (setting [7]) it was -3%; in assay [2] (setting [8]), 100% (active); in assay [2] (at 50.0 µM) it was 99.7% (active). Further, the growth inhibition was -1% in assay [3] (setting [7]); 99% (active) in assay [3] (setting [8]); 99.5% (active) in assay [3] (at 50.0 µM); -3% in assay [4] (setting [7]); 99% (active) in assay [4] (setting [8]); 99.5% (active) in assay [4] (at 50.0 µM). Further, the growth inhibition in assay [5] (setting [7]) is 2%; in assay [5] (setting [8]), 99% (active); in assay [5] (at 50.0 µM), 96.4% (active); in assay [6] (setting [7]) it was -1%; in assay [6] (setting [8]) it was 100% (active); in assay [6] (at 50.0 µM), 99% (active).
Take `Cc1ccc(N=c2cc(-c3ccccc3)oc3ccccc23)c(C)c1`: the growth inhibition in assay [1] (setting [7]) is 1%; in assay [1] (setting [8]), 74% (active); in assay [1] (at 50.0 µM) it was 3%; in assay [2] (setting [7]), -11%; in assay [2] (setting [8]), 48%; in assay [2] (at 50.0 µM), -12.4%. Moreover, the growth inhibition in assay [3] (setting [7]) is 3%; in assay [3] (setting [8]), 93% (active); in assay [3] (at 50.0 µM), 11%; in assay [4] (setting [7]) it was 5%; in assay [4] (setting [8]) it was 51%; in assay [4] (at 50.0 µM), 8.1%. In addition, the growth inhibition in assay [5] (setting [7]) is 11%; in assay [5] (setting [8]) it was 94% (active); in assay [5] (at 50.0 µM), 5.6%; in assay [6] (setting [7]) it was 4%; in assay [6] (setting [8]), 94% (active); in assay [6] (at 50.0 µM), 18.6%.
In the case of `Cc1c(S(C)=O)[n+](=O)c2ccccc2n1[O-]` (stereo not given), the growth inhibition in assay [1] (setting [7]) was 13%; in assay [1] (setting [8]), 85% (active); in assay [1] (at 50.0 µM) it was 32.9%; in assay [2] (setting [7]), 0%; in assay [2] (setting [8]), 93% (active); in assay [2] (at 50.0 µM), 33.7%. Moreover, the growth inhibition in assay [3] (setting [7]) was 8%; in assay [3] (setting [8]) it was 92% (active); in assay [3] (at 50.0 µM), 35.9%; in assay [4] (setting [7]), 2%; in assay [4] (setting [8]) it was 40%; in assay [4] (at 50.0 µM), 7.75%. Also, the growth inhibition was -2% in assay [5] (setting [7]); 89% (active) in assay [5] (setting [8]); -5.5% in assay [5] (at 50.0 µM); 18% in assay [6] (setting [7]); 96% (active) in assay [6] (setting [8]); 58.6% in assay [6] (at 50.0 µM).
As to `CC(SCc1ccccc1)C(=O)O` (stereo not given), the growth inhibition is -10% in assay [1] (setting [7]); 10% in assay [1] (setting [8]); -9.25% in assay [1] (at 50.0 µM); 3% in assay [2] (setting [7]); 7% in assay [2] (setting [8]); -29.8% in assay [2] (at 50.0 µM). The growth inhibition in assay [3] (setting [7]) was -6%; in assay [3] (setting [8]), 3%; in assay [3] (at 50.0 µM) it was -35.9%; in assay [4] (setting [7]) it was 9%; in assay [4] (setting [8]) it was -1%; in assay [4] (at 50.0 µM) it was 73% (active). Besides, the growth inhibition in assay [5] (setting [7]) is -21%; in assay [5] (setting [8]), -2%; in assay [5] (at 50.0 µM) it was -18.6%; in assay [6] (setting [7]), -2%; in assay [6] (setting [8]) it was 44%; in assay [6] (at 50.0 µM), -44.5%.
Turning to `Cc1cc(N(CCC#N)CCC#N)ccc1/C(N=Nc1cccc([N+](=O)[O-])c1)=N/NC(=O)c1cc(Cl)ccc1O`, the growth inhibition is 8% in assay [1] (setting [7]); 47% in assay [1] (setting [8]); 63.4% in assay [1] (at 50.0 µM); 8% in assay [2] (setting [7]); 25% in assay [2] (setting [8]); 47% in assay [2] (at 50.0 µM). For the same compound, the growth inhibition in assay [3] (setting [7]) is 9%; in assay [3] (setting [8]), 49%; in assay [3] (at 50.0 µM) it was 66%; in assay [4] (setting [7]), -1%; in assay [4] (setting [8]), 28%; in assay [4] (at 50.0 µM) it was 23.9%. Moreover, the growth inhibition in assay [5] (setting [7]) is 8%; in assay [5] (setting [8]), 58%; in assay [5] (at 50.0 µM) it was 79.3% (active); in assay [6] (setting [7]), 12%; in assay [6] (setting [8]), 29%; in assay [6] (at 50.0 µM), 31.9%.
`O=C(O)/C(Cl)=C(\Cl)C(=O)Nc1cccc(C(F)(F)F)c1`: the growth inhibition in assay [1] (setting [7]) was 65%; in assay [1] (setting [8]), 99% (active); in assay [1] (at 50.0 µM), 99.5% (active); in assay [2] (setting [7]), 56%; in assay [2] (setting [8]), 100% (active); in assay [2] (at 50.0 µM), 99.7% (active). In addition, the growth inhibition is 68% in assay [3] (setting [7]); 100% (active) in assay [3] (setting [8]); 99.7% (active) in assay [3] (at 50.0 µM); 43% in assay [4] (setting [7]); 99% (active) in assay [4] (setting [8]); 99.3% (active) in assay [4] (at 50.0 µM). The growth inhibition in assay [5] (setting [7]) is 88% (active); in assay [5] (setting [8]), 99% (active); in assay [5] (at 50.0 µM) it was 99.6% (active); in assay [6] (setting [7]), 49%; in assay [6] (setting [8]), 99% (active); in assay [6] (at 50.0 µM), 99.5% (active).
Regarding `O=C1c2ccccc2C(=O)N1c1ccccc1`, the growth inhibition is -2% in assay [1] (setting [7]); -20% in assay [1] (setting [8]); 31.4% in assay [1] (at 50.0 µM); -3% in assay [2] (setting [7]); -1% in assay [2] (setting [8]); -5.9% in assay [2] (at 50.0 µM). The growth inhibition in assay [3] (setting [7]) is 1%; in assay [3] (setting [8]), 5%; in assay [3] (at 50.0 µM), 20%; in assay [4] (setting [7]), 3%; in assay [4] (setting [8]), 7%; in assay [4] (at 50.0 µM) it was 42.2%. Moreover, the growth inhibition was 36% in assay [5] (setting [7]); 15% in assay [5] (setting [8]); 2.3% in assay [5] (at 50.0 µM); -1% in assay [6] (setting [7]); 2% in assay [6] (setting [8]); 16.4% in assay [6] (at 50.0 µM).
